Shown is part of a subset that was picked to be rich in hits.
PTHR1 agonist – PTHR1 (human) receptor agonism. HEK293 GP2 PTHR1 cells, GloSensor cAMP luminescence, 1 h. Potency, µM (top dose mostly 115 µM), for inactives: at the top dose activation, usual class: activators. 410,000 tested, 0.075% active. AID 743266; further: potency means the concentration at half of the fitted maximal effect; nearly all actives have a fitted effect of over 55% in size
Target sequence (Q03431 whole entry, looked up): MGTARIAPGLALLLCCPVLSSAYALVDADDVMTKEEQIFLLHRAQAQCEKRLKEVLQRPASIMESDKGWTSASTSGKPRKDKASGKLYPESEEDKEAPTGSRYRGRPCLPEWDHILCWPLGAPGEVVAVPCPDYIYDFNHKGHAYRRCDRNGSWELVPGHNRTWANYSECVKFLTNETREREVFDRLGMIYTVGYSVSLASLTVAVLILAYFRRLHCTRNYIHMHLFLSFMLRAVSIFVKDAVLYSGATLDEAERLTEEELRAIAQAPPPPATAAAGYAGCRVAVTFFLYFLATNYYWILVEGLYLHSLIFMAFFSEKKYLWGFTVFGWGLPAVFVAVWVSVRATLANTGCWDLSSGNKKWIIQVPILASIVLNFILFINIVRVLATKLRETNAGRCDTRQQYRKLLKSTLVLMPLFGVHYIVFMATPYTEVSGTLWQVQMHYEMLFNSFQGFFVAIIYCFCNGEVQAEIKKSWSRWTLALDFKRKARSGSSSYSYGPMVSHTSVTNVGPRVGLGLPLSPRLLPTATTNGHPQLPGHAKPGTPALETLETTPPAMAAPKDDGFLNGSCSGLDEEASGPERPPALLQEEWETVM
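HEK-293-derived GP2 cells expressing PTHR1 and a GloSensor cAMP reporter, 3,000/well, plated overnight, given luciferin plus IBMX (each 0.5 mM as added) for 1 h at 37 °C, then compound for 1 h at 37 °C. Luminescence was read after 15 min at room temperature.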
NPSR antag – blocks cAMP signaling of the human neuropeptide S receptor; Potency, µM (titrated, usually from 38.3 µM), for the others: at the top dose activity change, negative = inhibition, actives largely listed as inhibitors; Q6W5P4; AID 1461; CHO-NPSR cells, cAMP TR-FRET, antagonist mode; 220,000 tested, 1% active; further: potency means the concentration at half of the fitted maximal effect; on the % scale 0 is the no-effect control and ±100 the full control effect; nearly all actives have a fitted effect of over 50% in size
RXFP1 ag – agonists of human relaxin receptor RXFP1. HEK293T-RXFP1 cAMP TR-FRET, 30 min; response scale: percent of porcine relaxin response, buffer zero. Potency, µM (series often up to 57.5 µM), inactives show at the highest dose activation, usual class: activators. 370,000 tested, 0.3% active. AID 2676; further: potency means the concentration at half of the fitted maximal effect; on the % scale 0 is the no-effect control and ±100 the full control effect; nearly all actives have a fitted effect of over 60% in size
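HEK293T cells stably expressing RXFP1 were pretreated with the PDE4 inhibitor Ro 20174, exposed to compounds for 30 min at 37C, lysed, and cAMP was read by TR-FRET. Data normalized to buffer (basal) and 29 nM porcine relaxin (100%).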
RXFP1 antagonist – blocks the human relaxin receptor RXFP1; Q9HBX9; HEK293-RXFP1, relaxin-stimulated cAMP HTRF, 30 min; hits give low values; activity change, negative = inhibition, % at 57.5 µM; 350,000 tested, 0.59% active; AID 1259400;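 active means activity change of -60% or lower, but not beyond a set lower limit; inconclusive means change between -60% and -40%, or beyond the set limit; inactive means change above -40%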; further: on the % scale 0 is the no-effect control and ±100 the full control effect
TCR act – activates T cell receptor signaling; primary human leukocytes, anti-CD3, IL-2 HTRF, 48 h; Potency, µM (series often up to 9.22 µM), for the others: at the top dose activation of IL-2 secretion, usual class: activators; 330,000 tested, under 10 active; further: % of control where 0% means no effect
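Readout: HTRF IL-2, Eu-cryptate/d2 antibody pair, 320nm excitation, 665nm emission. Stimulus: a-CD3 beads, no co-stimulation. Cells: primary human leukocytes. Exposure: 48 hr with compound.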
TSHR antag – human thyrotropin receptor antagonism. 330,000 tested, 0.2% active. activity change, negative = inhibition, % at 11.5 µM. TSHR-expressing cells, TSH-stimulated cAMP HTRF, 2 h; hits give low values. AID 504810;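 active means activity change below a set negative limit, meaning inhibition stronger than a set level, cut at about -70% in these data; inconclusive means activity change between two set negative limits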; further: on the % scale 0 is the no-effect control and ±100 the full control effect
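TSHR-expressing cells were treated with compounds, then stimulated with TSH at EC80 (4nM final) for 2 hours at 37 deg C. Cellular cAMP was measured by HTRF competition between lysate cAMP and cAMP-d2 for a cryptate-labelled anti-cAMP antibody.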
* hit, by the source's call; i = inactive; u = inconclusive; x = no result given; ! = repeats disagree; [ ] = another dose, or the depositor's remark. Unless noted, the call rests on the fitted dose curve; in most records, active means well fitted curve in the direction sought with a large enough effect; inconclusive means small, poorly fitted or top-dose-only effect, or another doubt; inactive means no such curve, though single readings can be large; an effect the other way counts as inactive or inconclusive.

SMILES	PTHR1 agonist	NPSR antag	RXFP1 ag	RXFP1 antagonist	TCR act	TSHR antag
Cc1ccc(C2=NC(C)(C)N=C2SCC(=O)Nc2ccc(Cl)cc2)cc1	-21%	-30%[46.1 µM]	0%	-64*	-23%	-14
O=C(Nc1cccc2c1CCCC2)c1cc([N+](=O)[O-])ccc1Cl	i	-17%[46.1 µM]	-1%	2	4%	-4
N#CC1=C2SCN(Cc3ccccc3)CN2C(=O)CC1c1cccs1 (centres undefined)	i	u	25µM*	7	-10%	2
NC[C@H]1O[C@H](O[C@H]2[C@H](O)[C@@H](O[C@H]3O[C@H](CO)[C@@H](O)[C@H](N)[C@H]3O)[C@H](N)C[C@@H]2N)[C@H](N)[C@@H](O)[C@@H]1O	x	x	x	15	x	x
NC(=O)c1c(NC(=O)C2COc3ccccc3O2)sc2c1CCN(Cc1ccccc1)C2 (centres undefined)	-38%	u	6%	-97*	1%	-32
CC(=O)c1cccc(NC(=O)Nc2ccc3c(c2)N(C)C(=O)CS3)c1	-41%[57.5 µM]	-6%[46.1 µM]	1%	-72*	-1%	-21
Cc1ccc(O)c(N=CC2=C(O)c3ccccc3C2=O)c1	-14%	u	28µM*	18	-23%	4
CN(C)CCCN1c2ccccc2Sc2ccc3ccccc3c21	23%	x	x	-63*	3%	x
O=c1nc2ccccn2c2ccc(S(=O)(=O)N3CCCCC3)cc12	i	x	20µM*	23	3%	3
O=[N+]([O-])c1cccc(-c2csc(N/N=C/c3cccc(O)c3)n2)c1	-50%	-10%	0%	-67*	-8%	-18
O=C(CN1C(=O)c2ccccc2C1=O)Nc1ccc(N2CCOCC2)cc1	i	-11%[46.1 µM]	-1%	-7	1%	-2
CC(C)OC(=O)c1cc(C(=O)OC(C)C)cc([N+](=O)[O-])c1	x	x	x	-71*	x	x
CCN1CCN(Cc2c3ccccc3cc3ccccc23)CC1	20%	x	-1%	-60*	x	-2
COc1cc(NC(=O)C(=O)NCCN(C)C)c(OC)cc1Cl	i	-1%	11%	-69*	-5%	-8
COc1cc(C(=O)Oc2ccc3c(c2)OCC3=O)cc(OC)c1OC	-1%[57.5 µM]	-1%[46.1 µM]	-1%	-7	-9%	20
CS(=O)(=O)N1CCN(c2ccccc2NC(=O)c2ccc(-c3ccc(Cl)cc3Cl)o2)CC1	-11%[57.5 µM]	3.2µM*	0%	4	-3%	4
Cc1ccc2nc3cc([N+](=O)[O-])cc([N+](=O)[O-])c3cc2c1	-76%	7.9µM*	-2%	-6	-2%	-18
Cc1cccc(N=C2NC(=O)/C(=C/c3cccn3C)S2)c1C	i	-26%	0%	-26	-1%	-1
CCOC(=O)c1cnc(-n2nc(C)cc2C)nc1Nc1ccccc1OC	x	-2%[46.1 µM]	0%	x	x	-14
CSc1ccc(CCNC(=O)c2cc3cc(S(=O)(=O)N4CCCCC4)ccc3n2C)cc1	-58%	x	0%	3	x	x
Cc1sc(NC(=O)CSC2=NCCS2)nc1-c1ccccc1	-47%	-14%[46.1 µM]	0%	6	-3%	-17
Cc1ccc(-n2c(O)c(/C=N/Nc3ccc(S(=O)(=O)N4CCOCC4)cc3[N+](=O)[O-])c3ccccc3c2=O)c(C)c1	-34%	u	0%	-94*	-4%[46.1 µM]	-7
Cc1ccc(S(=O)(=O)c2ccc([N+](=O)[O-])cn2)cc1	-22%	x	2%	-17	-1%	-16
CC(C)(C)c1ccc(C(=O)Nc2ccc(C(=O)N3CCOCC3)cc2)cc1	-52%	x	6%	-76*	5%	7
CC[C@H](C)[C@H](N)C(=O)O	x	x	x	-5	x	x
SMILES	PTHR1 agonist	NPSR antag	RXFP1 ag	RXFP1 antagonist	TCR act	TSHR antag
CCc1oc2ccccc2c1C(=O)c1cc(Br)c(O)c(Br)c1	-30%	-40%	22%	9	-1%	-70*
O=C(CSc1nc2ccccc2nc1Cc1ccc(Cl)cc1)N1CCCCC1	-7%	x	22%	u	x	x
COc1ccc(S(=O)(=O)N(CC(=O)Nc2cc(Cl)ccc2C)Cc2ccccc2)cc1OC	-35%	x	2%	-9	x	x
N#Cc1c(-c2ccccc2)nc(SCC(=O)Nc2ccccc2)[nH]c1=O	23%	-32%	26%	7	1%[46.1 µM]	-3
CC(C)(C)c1ccc(-n2nc(C#N)c(Cl)cc2=O)cc1	-23%	-55%	1%	u	-3%	-80*
OC[C@]1(O)OC[C@@H](O)[C@H](O)[C@@H]1O	x	x	x	-11	x	x
CCOC(=O)c1ccc(NC(=O)C2CCCN(c3ccc(Sc4ccc(C)cc4)nn3)C2)cc1 (centres undefined)	i	x	9%	x	x	x
Cc1ccc(S(=O)(=O)c2nnn3c2nc(NC2CCCCC2)c2sccc23)cc1C	-39%	x	8%	-2	x	x
Cc1cccnc1Nc1nc(-c2ccccc2)cs1	-55%	x	3%	-15	2%	-19
COc1cc(/C=C2\C(=O)ON=C2c2ccccc2)cc(Br)c1O	-35%	x	1%	-4	1%	0
CC(CNC(=O)CCCn1c(=O)c2cccn2c2ccccc21)c1ccccc1 (centres undefined)	i	x	-2%	-78*	x	x
COC(=O)c1sc2cc(=O)n(-c3cccc(C(F)(F)F)c3)nc2c1O	-23%	10µM*	-1%	-10	0%	-9
COc1ccc(-c2n[nH]c(C(F)(F)F)c2-c2cc3ccccc3o2)c(O)c1	-32%[57.5 µM]	-4%[46.1 µM]	-1%	-69*	2%	4
O=C(O)C1C2C=CC(C2)C1C(=O)Nc1ccc2c(c1)OCCO2 (centres undefined)	i	-1%[46.1 µM]	0%	0	x	-12
O=C(NCCC1=CCCCC1)c1ccc2c(c1)N(Cc1ccccc1F)C(=O)c1ccccc1S2=O (centres undefined)	-12%	x	-1%	x	x	x
Cc1cccc(CS(=O)(=O)c2ncc(Cl)c(C(=O)Nc3nc4ccc(F)cc4s3)n2)c1	-17%	x	-2%	x	x	x
O=c1[nH]c(SCc2ccc(Br)cc2)nc2c1CCCC2	-27%	x	1%	-15	x	x
Cc1ccc(CNC(=O)NC23CC4CC(CC(C4)C2)C3)cc1	i	-33%	2%	-9	1%[46.1 µM]	-13
CCOC(=O)c1c(NC(=O)C(C)Sc2cn(CCNC(=O)c3ccccc3OC)c3ccccc23)sc2c1CCC2 (centres undefined)	16%	x	-2%	x	x	x
COc1ccc(OC)c(NC(=O)c2nc(S(=O)(=O)Cc3ccccc3)ncc2Cl)c1	-1%	x	-1%	-17	-3%	-93*
Cc1ccc(S(=O)(=O)N(C(=O)c2ccco2)c2cc3sc(=O)oc3c3ccccc23)cc1	i	-10%	4%	-79*	7%[46.1 µM]	-12
